A selection: hits, their analogues and other compounds. The true share with any hit is near 3%.
PfHsp90 set2: reduces growth (ATP signal) of yeast expressing P. falciparum Hsp90; inhibition, % at 9.4 µM; S. cerevisiae expressing PfHsp90, BacTiter-Glo ATP, 48 h; yeast lacking PDR1 and PDR3 efflux regulators; 310,000 compounds, 0.32% hits;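 active = every replicate shows inhibition above about 80%, whatever the replicate mean, limit read from the data; inconclusive = mean inhibition reaches the set limit but some replicate falls short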;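 note: 0% = DMSO neutral controls and 100% = 20 µM radicicol positive controls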
Vif imaging: HIV Vif inhibition; HEK293T cells, Vif self-association by quenched fluorescence, imaging, 24 h; inhibition, % at 7.49 µM; 340,000 compounds, 0.35% hits; AID 602346; in the data active = inhibition above about 50%, passing the limit was not always enough; inconclusive = no clear call, values can overlap the other calls; inactive = below about 31%
MITF TRPM1 HTS: MITF TRPM1 promoter activation in melanoma cells; 300,000 compounds, 0.75% hits; activation, % at 12.5 µM; SK-MEL-5 TRPM1-promoter luciferase, 24 h; % of positive control, neutral wells = 0; AID 588334;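 active = mean activation of at least 80% with every replicate also reaching 80%; inconclusive = mean reaches 80% but some replicate falls short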;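 note: 0% = neutral control wells and 100% = parthenolide positive control wells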
esBAF inh: inhibitors of esBAF chromatin remodeling in mouse ES cells. Bmi1-luciferase knock-in reporter, 24 h; 100% = twice the neutral-well signal. reporter increase, % at 12.5 µM. 350,000 compounds, 2% hits. AID 602393; in the data active = activation above about 40%; inconclusive = no clear call, values can overlap the other calls;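 note: 0% = median of the plate's neutral control wells and 100% = double that signal; a rise in the Bmi1 reporter signal indicates esBAF inhibition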
Wnt act: activates Wnt/beta-catenin signaling in a reporter cell assay | 300,000 compounds, 1.2% hits | activation, % at 9.35 µM | activator, plate reader; in the data active = activation above about 30%, passing the limit was not always enough; inconclusive = no clear call, values can overlap the other calls;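 note: 0% = neutral control wells and 100% = positive control wells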
Glyco luc inh: N-linked glycosylation inhibition; D54 ERlucT glycosylation luciferase reporter, 24 h; percent of 100 nM tunicamycin response; reporter increase, % at 12.5 µM; 360,000 compounds, 0.23% hits; AID 588692;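 active = mean luciferase reporter signal, scaled so untreated is 0 and the glycosylation-blocking control 100, at or above a set limit in every replicate; inconclusive = mean reaches the limit but not every replicate does; inactive = mean below the limit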;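 note: luciferase carries N-glycosylation sites so blocking glycosylation raises the light; 0% = median of neutral control wells and 100% = median of 100 nM tunicamycin wells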
* hit, by the source's call; ? = inconclusive; . = no result shown.

SMILES	PfHsp90 set2	Vif imaging	MITF TRPM1 HTS	esBAF inh	Wnt act	Glyco luc inh
CCCNC(=O)N1C[C@@H]2[C@H](c3ccccc31)[C@@H](CO)N2C(=O)C1CCOCC1	.	.	.	-2	.	.
N#C/C(=C\c1cccc([N+](=O)[O-])c1)C(=O)NCc1ccc(Cl)cc1	105*	-8	-53	.	-2	7
Cc1onc(-c2ccccc2Cl)c1C(=O)N1CCCC1	28	1	10	-2	-1	4
Cc1ccc(N/C(SCc2ccccc2C)=C(/C#N)C(=O)NCc2ccco2)cc1C	.	-1	-3	-5	-5	-3
COc1ccc(OCCC(=O)OCC(=O)c2ccc[nH]2)cc1	-6	-8	-2	.	0	2
O=C(CNCc1ccccc1Cl)Nc1ccc2c(c1)OCCO2	-2	.	?	52*	3	-1
COc1cc2c(C#N)c(N3CCc4ccccc4C3)nc(N)c2c(N)n1	-73	12	13	2	-3	26*
COc1cc(OC)cc(C(=O)Nc2ccc(-c3nc4ccccc4o3)cc2)c1	.	9	-6	14	.	0
Cc1ccc(Cl)cc1-n1c(SCC(=O)NCCC2=CCCCC2)nc2n[nH]c(C)c2c1=N	-16	-3	-28	0	-3	12
Cc1ccc2cc3cc(C(=O)N4CC(C)CC(C)C4)oc3nc2c1 (stereo not given)	31	-16	67	-15	21	0
COCCN1CCN(c2c(C)c(C)nc3cc(-c4cccc(OC)c4)nn23)CC1	12	1	-4	52*	29	-5
O=c1oc(-c2ccc(Br)cc2)nc2ccccc12	-5	-7	5	46*	8	2
Cc1ccccc1Nc1c(C)c(C)nc2ncnn12	9	143*	-1	6	-2	-4
COc1cc(/C=C(\C#N)C(=O)Nc2cccc(C(=O)O)c2)ccc1OCc1ccc(Cl)cc1	-11	14	33	7	34*	-9
Cc1ccc(-n2c(C)nn(CCOc3ccccc3)c2=O)cc1	1	-1	65	45*	19	1
COc1ccc(C(=O)c2ccc(Br)cc2)c2ccccc12	0	-3	-13	3	2	6
O=C(Nc1nccs1)C(F)(F)C(F)(F)C(F)(F)C(=O)Nc1nccs1	-8	0	4	.	1	1
O=C(O)c1ccc(N2C(=O)c3cccc(Oc4ccc(Cl)cc4)c3C2=O)cc1	-15	5	-2	.	0	0
Cc1nc2ncccn2c1-c1csc(Nc2ccc(N(C)C)cc2)n1	32	19	-21	.	-1	51*
O=C(Nc1ncccc1O)c1ccc2c(c1)OCO2	25	-7	43	3	54*	6
COc1ccc(OC)c(-n2c(O)cnc2Nc2nc(C)cc(C)n2)c1	0	-4	-6	-3	-1	1
O=C(CCC(=O)Nc1ccc(F)cc1)N/N=C/c1cccs1	15	-7	-4	-2	-2	0
Cc1cc2c(nc1C)CCCN2S(=O)(=O)c1ccc(F)cc1	.	.	.	.	1	.
O=C(OCC(=O)c1ccc[nH]1)c1ccccc1	4	-1	64	.	-1	0
COc1cc(OC)cc(C(=O)NCCCNC(=O)c2cccnc2)c1	-69	15	2	-12	0	0
SMILES	PfHsp90 set2	Vif imaging	MITF TRPM1 HTS	esBAF inh	Wnt act	Glyco luc inh
N#C/C(=C/c1ccc(Sc2nc3ccccc3[nH]2)o1)c1ccccc1F	11	-10	-8	.	.	2
CC(=O)N1N=C(c2ccc(C)cc2)OC1c1ccc(Br)cc1 (stereo not given)	3	-1	90*	38	12	-1
O=C(Nc1ccccc1)c1ccc(-c2ccccc2Cl)o1	-11	-2	89*	53*	29	0
Nc1c(C(=O)Nc2ccc3c(c2)OCCO3)nnn1Cc1ccc(Cl)cc1	-6	2	130*	114*	44*	-6
CC1(C)CC2CC(C)(CN2C(=O)c2ccccc2)C1 (stereo not given)	9	-3	-4	.	0	2
O=C(NCc1nnc(SCC(=O)N2CCCc3ccccc32)o1)c1c(F)cccc1Cl	-18	-7	-2	0	50*	-1
Cc1ccnc(NC(=O)c2ccc3c(c2)C(=O)N(CC2CCCO2)C3=O)c1 (stereo not given)	-25	.	8	.	1	1
CCCn1c(N)c(C(=O)CSc2ncc(C(F)(F)F)cc2Cl)c(=O)[nH]c1=O	0	1	9	.	-4	-3
Cc1cccnc1NC(=O)c1c(O)c2cccc3c2n(c1=O)CCC3	28	-6	-24	-10	-4	4
COc1ccc(C[C@@H]2OC3(C=CC(=O)C=C3)O[C@H]2Cc2ccc(OC)cc2)cc1	32	69*	-100	-86	.	-20
Cc1noc(C)c1C(=O)Nc1nc(-c2cc(F)ccc2F)cs1	28	-1	30	74*	9	-1
COc1cccc(Nc2nc(-c3sc(C)nc3C)cs2)c1	-81	-4	.	71*	0	1
O=C(C[C@@H]1CC[C@H](NC(=O)Nc2cccc(F)c2)[C@H](CO)O1)NCC1CC1	.	.	.	-3	.	.
CO[C@H]1CN(C)C(=O)c2cc(NC(=O)NC(C)C)ccc2OC[C@@H](C)N(Cc2ccc(-c3ccccn3)cc2)C[C@@H]1C	.	.	.	72*	.	.
CC(=O)c1c(C)nn(-c2ccccc2)c1C	-7	-4	.	.	4	2
CCOC(=O)N1CCN(Cc2nc3c(c(=O)n(C)c(=O)n3C)n2Cc2ccc(F)cc2)CC1	11	2	.	11	0	2
Cc1ccc(NC(=O)CSc2ccc3c(c2)OCCO3)c(O)c1	6	-21	-24	-17	-3	0
COc1ccc(C2=NN(C(=O)c3ccncc3)C(c3ccccc3O)C2)cc1 (stereo not given)	1	-4	21	20	2	-4
CCCCNC(=S)N/N=C/c1cccc(OCC)c1O	-17	3	29	.	23	-1
COc1ccc(-c2nc3ccccc3o2)cc1OC	-20	17	22	3	-1	3
N/C(CC(=O)Nc1cc(C(F)(F)F)ccc1Cl)=N\O	-20	-1	-6	2	1	2
CCCn1c(SCC(=O)Nc2ccccc2-c2ccccc2)nnc1-c1ccoc1C	7	0	-4	0	-4	11
CC(OC(=O)c1ccc2c(=O)n3c(nc2c1)CCCCC3)C(=O)Nc1ncc(Cl)cc1Cl (stereo not given)	-17	2	-12	.	-2	2
Cc1cccc(N2CCN(C(=O)c3ccc4nc(N5CCCCC5)sc4c3)CC2)c1C	-17	-20	35	61*	11	-4
Nc1nc(-c2ccc3c(c2)CCO3)cs1	.	-4	52	.	34*	1
CCSc1nc2ccc(OC)cc2cc1C#N	18	23	77	21	.	-1
CSc1ccccc1NC(=O)COc1ccc(Cl)cc1Cl	0	-17	13	47*	.	-3
COc1ccccc1C#Cc1ccc2c(c1)O[C@H](CN(C)Cc1ccncc1)[C@H](C)CN([C@H](C)CO)S2(=O)=O	.	.	.	13	.	.

Screens deposited in PubChem by Broad Institute.
